# The panel holds about 83,000 compounds, 20% with a hit somewhere; the sample as a whole holds those more often.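 Values shown are percent growth following 48 h exposure of cells in 96-well plates to a single concentration of compound; below 10 was considered active.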 Values without a mark were called inactive. Active and inactive are the calls of the source.
# How the values were obtained:
# Test in all cases: NCI-60 one-dose screen, 48 h (100 = growth as untreated, 0 = no growth, -100 = all killed)
# Conditions in all cases: 10 µM unless noted
# NCI-H23 lung = tested on: NCI-H23 lung
# NCI-H226 lung = tested on: NCI-H226 lung
# NCI-H322M lung = tested on: NCI-H322M lung
# HOP-62 NSCLC = tested on: HOP-62 NSCLC
# NCI-H460 lung = tested on: NCI-H460 lung
# HOP-92 NSCLC = tested on: HOP-92 NSCLC
# NCI-H522 lung = tested on: NCI-H522 lung
# A549/ATCC NSCLC = tested on: A549/ATCC NSCLC
# 786-0 renal = tested on: 786-0 renal
# COLO 205 colon = tested on: COLO 205 colon
Structure (SMILES),growth (NCI-H23 lung),growth (NCI-H226 lung),growth (NCI-H322M lung),growth (HOP-62 NSCLC),growth (NCI-H460 lung),growth (HOP-92 NSCLC),growth (NCI-H522 lung),growth (A549/ATCC NSCLC),growth (786-0 renal),growth (COLO 205 colon)
COc1ccc(OC)c(/C=N/Nc2ncnc3c2c(C)nn3C)c1,106%,92.6%,114%,92%,106%,96.2%,93.8%,104%,102%,102%
Clc1cccc(Nc2ncnc3ccc(-c4cnc5[nH]ccc5c4)cc23)c1,84.4%,80%,18.7%,86.9%,78.3%,94.5%,33.9%,50.1%,-19.6% (active),83.4%
O=c1scc(-c2ccc(C(F)(F)F)cc2)s1,89%,91%,90.5%,92.3%,102%,81%,67.5%,79.1%,90.3%,131%
C=C(C)[C@@H]1CC[C@]2(C(=O)O)CC[C@]3(C)[C@H](CC[C@@H]4[C@@]5(C)CCC(NC(=O)c6cccc(OC(C)=O)c6OC(C)=O)C(C)(C)[C@@H]5CC[C@]43C)[C@@H]12 (stereo not given in full),1.89% (active),-17.4% (active),8.78% (active),-14.6% (active),-39.4% (active),-11% (active),-11.4% (active),-6.31% (active),-3.81% (active),-11.3% (active)
N#Cc1c(-c2ccc(Cl)cc2)c(C#N)c2c(C#N)c(N)nn2c1N,98.1%,86.8%,81.7%,79.5%,86.9%,61%,64.8%,77.4%,86.6%,95.2%
COc1cc2nc3cc([N+](=O)[O-])ccc3c(NCCNCC(C)O)c2cc1OC (stereo not given),-27.8% (active),-11.1% (active),-11.9% (active),-19.2% (active),-40.2% (active),-42.1% (active),-26.6% (active),-26.8% (active),-3.6% (active),-76.6% (active)
COc1ccc(Nc2ncc(Br)c(NCCCNC(=O)C3CCCC3)n2)cc1,30.3%,28.5%,58.5%,22.4%,23.6%,26%,65.7%,38.9%,36.3%,21.6%
NC(=O)c1c(NC(=O)c2ccc3ccccc3c2)sc2c1CCC(=O)C2,35.4%,91.8%,94.9%,99.9%,92.6%,83.6%,10.5%,95.5%,99.6%,58.4%
Nc1ncnc2c1N=C(c1ccc(Br)cc1)CC(c1cccc(Nc3ccnc4cc(C(F)(F)F)ccc34)c1)N2 (stereo not given),62.7%,67.3%,95.6%,60.1%,59.1%,41.4%,74%,55.2%,53.7%,54.6%
COc1ccc(C(=O)Nc2cccc(-c3cc(=O)c4c(OC)c(OC)c(OC)cc4o3)c2)cc1,57.5%,69.9%,55.1%,72.5%,42.1%,6.67% (active),44.5%,64.7%,55%,73.1%
COc1ccc(C(=O)c2cc3c(N)c(C(=O)Nc4ccc(C)cc4)sc3nc2C)cc1,43.3%,57.2%,48.9%,36.3%,4.1% (active),70.8%,13.3%,22.3%,42.9%,18.7%
C=C1C(=O)O[C@H]2[C@H]1CC/C(COC(=O)NCc1ccc(Cn3c(=O)sn(CCCCC)c3=O)cc1)=C\CC[C@@]1(C)O[C@@H]21,78.6%,75.4%,93.4%,81.2%,92.6%,-15.6% (active),-68.6% (active),89.3%,32.1%,-20.8% (active)
CC(=O)N1N=C(c2ccc(C(F)(F)F)c(F)c2)CC1c1[nH]c(C)c(C(=O)NCC(F)(F)F)c1C (stereo not given),78.8%,56.3%,74.6%,64.9%,52.1%,52.4%,94.8%,55.8%,13.1%,112%
COc1ccc2[nH]c(C(=O)N3CCN(C(=O)OCc4ccc5c(Cl)cc(Cl)c(O)c5n4)CC3)cc2c1,-85.8% (active),-4.54% (active),29.1%,-61.5% (active),-58.9% (active),-65.4% (active),-70.8% (active),-68% (active),-91.7% (active),-81.6% (active)

# Reference: PubChem BioAssay (NCI)
